Measurements: paper PMC7862700, “An all-to-all approach to the identification of sequence-specific readers for epigenetic DNA modifications on cytosine”

Experiments:
Assay in all cases: DAPPL (digital affinity profiling via proximity ligation, sequencing); 10 mM Tris-HCl pH 7.5, 50 mM NaCl, 1 mM DTT, 4% glycerol, room temperature, 30 min; GST-TFs on glutathione beads, 16-mer random dsDNA library, 0.1% formaldehyde crosslink after washing; high values mean tight binding
FEV = molecular target: T1, FEV (Homo sapiens, UniProt Q99581 1-238); conditions: protein: recombinant; tags: N-terminal GST; dsDNA, one strand shown
T1 sequence: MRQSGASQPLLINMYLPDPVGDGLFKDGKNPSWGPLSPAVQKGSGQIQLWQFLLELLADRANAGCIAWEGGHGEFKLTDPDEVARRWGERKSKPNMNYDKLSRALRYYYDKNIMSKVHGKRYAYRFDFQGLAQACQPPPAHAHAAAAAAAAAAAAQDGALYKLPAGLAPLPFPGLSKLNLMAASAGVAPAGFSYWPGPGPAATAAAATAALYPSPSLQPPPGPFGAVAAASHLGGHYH
In short: (§1)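 Yeast served to express human transcription factors as GST fusions, which were then captured on glutathione beads and labelled with DNA barcodes. Pooled with a tag-only sample, they were incubated with 200 nmole of a 16-mer random double-stranded DNA library for 30 min at room temperature in Tris/NaCl/DTT/glycerol buffer, washed, crosslinked with 0.1% formaldehyde, ligated by proximity, amplified by PCR and sequenced. Dividing each hexamer's read frequency for a factor by its frequency for the tag-only sample gives the binding signal.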

ETV5 = ETV5 (Homo sapiens, UniProt P41161 1-510); conditions: protein: recombinant; tags: N-terminal GST; dsDNA, one strand shown
Chain of ETV5 (P41161 whole entry): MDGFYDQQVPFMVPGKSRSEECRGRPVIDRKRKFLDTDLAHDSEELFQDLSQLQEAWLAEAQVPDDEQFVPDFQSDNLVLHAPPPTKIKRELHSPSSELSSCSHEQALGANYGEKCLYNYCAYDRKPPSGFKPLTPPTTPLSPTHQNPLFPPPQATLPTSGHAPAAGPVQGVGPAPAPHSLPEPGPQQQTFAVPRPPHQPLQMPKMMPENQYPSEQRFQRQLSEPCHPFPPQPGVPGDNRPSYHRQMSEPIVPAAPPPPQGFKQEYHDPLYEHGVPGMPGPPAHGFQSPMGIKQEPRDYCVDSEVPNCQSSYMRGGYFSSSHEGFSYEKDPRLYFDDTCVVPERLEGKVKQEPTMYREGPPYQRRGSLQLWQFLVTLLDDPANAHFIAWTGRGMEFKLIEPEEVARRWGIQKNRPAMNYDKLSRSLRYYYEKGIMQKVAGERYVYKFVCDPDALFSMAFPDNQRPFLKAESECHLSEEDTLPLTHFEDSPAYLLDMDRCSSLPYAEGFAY
In short: as §1

HSF1 = HSF1 (Homo sapiens, UniProt Q00613 1-529); conditions: protein: recombinant; tags: N-terminal GST; chain copies: 3; dsDNA, one strand shown
Chain of HSF1 (Q00613 whole entry): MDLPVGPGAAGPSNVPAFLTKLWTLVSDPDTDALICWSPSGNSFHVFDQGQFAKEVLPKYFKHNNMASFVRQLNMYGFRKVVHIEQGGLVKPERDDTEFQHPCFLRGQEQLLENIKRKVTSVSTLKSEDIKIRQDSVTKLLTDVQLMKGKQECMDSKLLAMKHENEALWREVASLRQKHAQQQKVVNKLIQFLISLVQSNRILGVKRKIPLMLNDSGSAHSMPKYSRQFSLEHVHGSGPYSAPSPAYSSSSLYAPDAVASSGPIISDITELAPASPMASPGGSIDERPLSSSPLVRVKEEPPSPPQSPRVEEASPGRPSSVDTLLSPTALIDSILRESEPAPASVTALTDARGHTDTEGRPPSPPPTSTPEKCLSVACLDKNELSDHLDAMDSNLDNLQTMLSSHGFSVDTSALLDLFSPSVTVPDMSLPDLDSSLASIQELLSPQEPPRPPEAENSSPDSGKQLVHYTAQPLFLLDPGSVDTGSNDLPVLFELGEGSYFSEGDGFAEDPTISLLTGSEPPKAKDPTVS
In short: as §1

SPIC = molecular target: T2, SPIC (Homo sapiens, UniProt Q8N5J4 1-248); conditions: protein: recombinant; tags: N-terminal GST; dsDNA, one strand shown
T2 sequence: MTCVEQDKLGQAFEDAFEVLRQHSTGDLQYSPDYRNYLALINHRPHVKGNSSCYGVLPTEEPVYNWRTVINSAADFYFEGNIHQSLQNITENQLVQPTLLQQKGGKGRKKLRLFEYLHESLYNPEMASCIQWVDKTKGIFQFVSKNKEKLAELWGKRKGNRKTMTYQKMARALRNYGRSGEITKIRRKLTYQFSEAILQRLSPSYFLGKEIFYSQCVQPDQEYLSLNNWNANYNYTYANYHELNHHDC
In short: as §1

ELF4 = ELF4 (Homo sapiens, UniProt Q99607 1-663); conditions: protein: recombinant; tags: N-terminal GST; dsDNA, one strand shown
Chain of ELF4 (Q99607 whole entry): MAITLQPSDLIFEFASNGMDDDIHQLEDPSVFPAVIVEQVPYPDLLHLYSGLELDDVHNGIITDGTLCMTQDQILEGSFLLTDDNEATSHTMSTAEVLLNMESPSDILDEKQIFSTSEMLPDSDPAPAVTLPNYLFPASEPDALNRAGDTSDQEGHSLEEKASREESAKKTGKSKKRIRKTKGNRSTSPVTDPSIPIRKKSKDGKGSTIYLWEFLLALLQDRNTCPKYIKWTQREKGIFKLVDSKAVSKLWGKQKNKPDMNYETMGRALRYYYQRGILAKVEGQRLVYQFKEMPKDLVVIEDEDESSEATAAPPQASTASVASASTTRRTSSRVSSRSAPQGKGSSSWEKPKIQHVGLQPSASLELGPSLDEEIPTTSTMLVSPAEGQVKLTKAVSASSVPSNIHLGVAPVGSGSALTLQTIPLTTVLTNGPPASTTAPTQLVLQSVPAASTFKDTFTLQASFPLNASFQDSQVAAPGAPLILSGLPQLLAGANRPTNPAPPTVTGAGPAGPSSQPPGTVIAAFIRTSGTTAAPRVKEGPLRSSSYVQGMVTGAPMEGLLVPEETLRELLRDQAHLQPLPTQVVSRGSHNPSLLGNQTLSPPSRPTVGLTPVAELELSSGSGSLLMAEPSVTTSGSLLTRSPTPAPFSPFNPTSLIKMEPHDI
In short: as §1

ELK4 = molecular target: T3, ELK4 (Homo sapiens, UniProt P28324-2 1-405); conditions: protein: recombinant; tags: N-terminal GST; dsDNA, one strand shown
T3 sequence: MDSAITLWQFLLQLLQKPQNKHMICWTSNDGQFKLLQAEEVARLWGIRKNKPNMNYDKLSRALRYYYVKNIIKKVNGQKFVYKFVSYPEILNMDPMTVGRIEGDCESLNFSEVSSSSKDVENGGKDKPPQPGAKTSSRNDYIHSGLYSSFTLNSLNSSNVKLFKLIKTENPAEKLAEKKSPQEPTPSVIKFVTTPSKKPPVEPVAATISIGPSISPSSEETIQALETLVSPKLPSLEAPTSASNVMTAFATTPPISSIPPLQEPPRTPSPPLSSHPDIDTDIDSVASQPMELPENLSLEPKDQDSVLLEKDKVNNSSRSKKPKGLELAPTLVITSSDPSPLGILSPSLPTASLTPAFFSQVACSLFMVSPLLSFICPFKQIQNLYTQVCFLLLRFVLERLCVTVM
In short: as §1

ETV2 = molecular target: T4, ETV2 (Homo sapiens, UniProt O00321 1-342); conditions: protein: recombinant; tags: N-terminal GST; dsDNA, one strand shown
T4 sequence: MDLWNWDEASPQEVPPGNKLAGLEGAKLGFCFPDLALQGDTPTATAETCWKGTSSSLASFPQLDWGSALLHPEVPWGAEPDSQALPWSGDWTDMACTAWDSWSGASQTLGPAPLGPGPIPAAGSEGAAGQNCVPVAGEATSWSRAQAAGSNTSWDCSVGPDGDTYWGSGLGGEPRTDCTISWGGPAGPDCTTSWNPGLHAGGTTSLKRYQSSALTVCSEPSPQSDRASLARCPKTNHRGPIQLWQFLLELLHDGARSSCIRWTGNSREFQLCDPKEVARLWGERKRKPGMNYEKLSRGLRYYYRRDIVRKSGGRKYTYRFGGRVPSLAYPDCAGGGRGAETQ
In short: as §1

ELF3 = molecular target: T5, ELF3 (Homo sapiens, UniProt P78545 1-371); conditions: protein: recombinant; tags: N-terminal GST; dsDNA, one strand shown
T5 sequence: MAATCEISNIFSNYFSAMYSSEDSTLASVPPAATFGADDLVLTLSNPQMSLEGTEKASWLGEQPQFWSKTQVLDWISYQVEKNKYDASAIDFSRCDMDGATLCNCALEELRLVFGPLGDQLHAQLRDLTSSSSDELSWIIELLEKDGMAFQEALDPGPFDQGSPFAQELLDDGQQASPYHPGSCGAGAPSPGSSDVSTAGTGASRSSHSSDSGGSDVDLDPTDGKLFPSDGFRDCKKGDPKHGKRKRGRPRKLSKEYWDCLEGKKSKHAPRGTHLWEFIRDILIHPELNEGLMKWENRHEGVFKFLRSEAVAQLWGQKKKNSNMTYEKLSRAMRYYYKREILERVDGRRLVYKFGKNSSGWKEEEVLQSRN
In short: as §1

CRX = CRX (Homo sapiens, UniProt O43186 1-299); conditions: protein: recombinant; tags: N-terminal GST; dsDNA, one strand shown
Chain of CRX (O43186 whole entry): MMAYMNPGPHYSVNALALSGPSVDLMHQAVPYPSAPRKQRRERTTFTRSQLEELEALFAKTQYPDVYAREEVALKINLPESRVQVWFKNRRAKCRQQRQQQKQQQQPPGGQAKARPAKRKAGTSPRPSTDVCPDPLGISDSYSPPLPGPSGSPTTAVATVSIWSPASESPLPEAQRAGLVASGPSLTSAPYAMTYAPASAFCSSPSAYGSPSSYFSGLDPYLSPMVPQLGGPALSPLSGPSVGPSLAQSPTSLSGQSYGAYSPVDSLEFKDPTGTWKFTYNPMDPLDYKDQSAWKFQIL
In short: as §1

ETV1 = ETV1 (Homo sapiens, UniProt P50549 1-477); conditions: protein: recombinant; tags: N-terminal GST; dsDNA, one strand shown
Chain of ETV1 (P50549 whole entry): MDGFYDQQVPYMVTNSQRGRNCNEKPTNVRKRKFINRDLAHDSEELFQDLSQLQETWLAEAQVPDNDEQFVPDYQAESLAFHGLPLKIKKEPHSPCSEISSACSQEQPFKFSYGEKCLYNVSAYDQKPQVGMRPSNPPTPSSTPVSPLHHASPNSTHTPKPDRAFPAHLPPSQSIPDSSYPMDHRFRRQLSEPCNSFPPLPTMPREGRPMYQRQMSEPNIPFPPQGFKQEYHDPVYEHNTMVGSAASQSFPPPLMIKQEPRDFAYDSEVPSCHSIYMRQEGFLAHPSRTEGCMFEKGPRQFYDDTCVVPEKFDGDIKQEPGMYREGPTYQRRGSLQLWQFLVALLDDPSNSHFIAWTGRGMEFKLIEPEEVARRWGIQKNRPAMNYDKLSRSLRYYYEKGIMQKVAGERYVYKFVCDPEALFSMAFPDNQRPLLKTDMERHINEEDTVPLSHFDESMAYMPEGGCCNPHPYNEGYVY
In short: as §1

ERF = molecular target: T6, ERF (Homo sapiens, UniProt P50548 1-548); conditions: protein: recombinant; tags: N-terminal GST; dsDNA, one strand shown
T6 sequence: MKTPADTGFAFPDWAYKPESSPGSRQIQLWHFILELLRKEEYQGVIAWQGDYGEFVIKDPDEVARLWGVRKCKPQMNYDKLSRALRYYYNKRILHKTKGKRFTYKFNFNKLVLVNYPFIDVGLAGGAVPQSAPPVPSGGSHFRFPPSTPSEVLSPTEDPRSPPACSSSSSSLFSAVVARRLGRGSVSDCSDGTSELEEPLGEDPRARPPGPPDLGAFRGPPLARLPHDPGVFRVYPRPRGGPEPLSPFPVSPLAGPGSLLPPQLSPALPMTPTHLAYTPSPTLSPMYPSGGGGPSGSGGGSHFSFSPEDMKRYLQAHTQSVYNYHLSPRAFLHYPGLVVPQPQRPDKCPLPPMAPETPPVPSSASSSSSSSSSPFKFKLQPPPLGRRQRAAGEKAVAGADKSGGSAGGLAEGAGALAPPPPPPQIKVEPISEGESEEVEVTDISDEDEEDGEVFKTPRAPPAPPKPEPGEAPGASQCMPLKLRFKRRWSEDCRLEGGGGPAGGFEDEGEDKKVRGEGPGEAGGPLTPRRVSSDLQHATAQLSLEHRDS
In short: as §1

ETV3L = molecular target: T7, ETV3L (Homo sapiens, UniProt Q6ZN32 1-361); conditions: protein: recombinant; tags: N-terminal GST; dsDNA, one strand shown
T7 sequence: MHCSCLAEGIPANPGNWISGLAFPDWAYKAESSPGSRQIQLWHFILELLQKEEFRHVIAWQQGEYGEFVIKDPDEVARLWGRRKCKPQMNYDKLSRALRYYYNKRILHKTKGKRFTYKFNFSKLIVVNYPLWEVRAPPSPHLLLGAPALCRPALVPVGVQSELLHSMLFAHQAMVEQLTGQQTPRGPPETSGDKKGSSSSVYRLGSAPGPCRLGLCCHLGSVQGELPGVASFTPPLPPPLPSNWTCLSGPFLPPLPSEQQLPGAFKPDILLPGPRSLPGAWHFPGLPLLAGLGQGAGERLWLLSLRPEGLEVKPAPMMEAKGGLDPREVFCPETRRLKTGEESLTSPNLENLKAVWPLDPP
In short: as §1

ETS2 = molecular target: T8, ETS2 (Homo sapiens, UniProt P15036 1-469); conditions: protein: recombinant; tags: N-terminal GST; dsDNA, one strand shown
T8 sequence: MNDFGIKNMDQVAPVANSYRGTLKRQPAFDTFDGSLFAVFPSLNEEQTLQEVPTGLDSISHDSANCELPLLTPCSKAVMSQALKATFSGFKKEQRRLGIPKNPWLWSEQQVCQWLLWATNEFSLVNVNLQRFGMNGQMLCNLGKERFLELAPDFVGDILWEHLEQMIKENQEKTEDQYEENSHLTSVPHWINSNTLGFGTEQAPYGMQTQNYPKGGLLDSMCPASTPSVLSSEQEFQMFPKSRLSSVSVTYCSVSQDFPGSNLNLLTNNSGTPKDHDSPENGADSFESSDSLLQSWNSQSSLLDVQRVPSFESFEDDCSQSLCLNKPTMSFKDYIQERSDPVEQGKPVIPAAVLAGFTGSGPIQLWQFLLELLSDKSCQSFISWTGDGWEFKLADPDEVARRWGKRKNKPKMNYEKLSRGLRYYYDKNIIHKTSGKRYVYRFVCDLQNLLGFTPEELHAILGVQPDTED
In short: as §1

SPDEF = molecular target: T9, SPDEF (Homo sapiens, UniProt O95238 1-335); conditions: protein: recombinant; tags: N-terminal GST; dsDNA, one strand shown
T9 sequence: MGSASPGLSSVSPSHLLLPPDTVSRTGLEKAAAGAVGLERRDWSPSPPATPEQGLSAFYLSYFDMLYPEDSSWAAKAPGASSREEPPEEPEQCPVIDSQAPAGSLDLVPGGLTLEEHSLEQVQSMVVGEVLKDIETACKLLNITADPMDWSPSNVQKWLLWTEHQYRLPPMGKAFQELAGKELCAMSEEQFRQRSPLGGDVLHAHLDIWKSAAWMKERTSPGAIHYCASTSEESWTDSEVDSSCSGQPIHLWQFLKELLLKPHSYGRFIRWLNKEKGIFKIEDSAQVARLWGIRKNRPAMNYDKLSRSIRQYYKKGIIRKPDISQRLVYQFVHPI
In short: as §1

ETV7 = molecular target: T10, ETV7 (Homo sapiens, UniProt Q9Y603 1-341); conditions: protein: recombinant; tags: N-terminal GST; dsDNA, one strand shown
T10 sequence: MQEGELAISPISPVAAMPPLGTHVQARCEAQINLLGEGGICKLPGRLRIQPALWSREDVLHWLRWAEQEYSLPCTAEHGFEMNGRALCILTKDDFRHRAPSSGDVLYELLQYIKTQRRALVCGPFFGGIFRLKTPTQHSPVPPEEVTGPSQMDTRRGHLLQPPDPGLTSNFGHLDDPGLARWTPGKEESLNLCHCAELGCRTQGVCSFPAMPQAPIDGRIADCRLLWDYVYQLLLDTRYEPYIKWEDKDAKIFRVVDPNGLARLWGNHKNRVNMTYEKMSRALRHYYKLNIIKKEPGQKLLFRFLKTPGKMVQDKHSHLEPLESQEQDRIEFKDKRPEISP
In short: as §1

ELF5 = molecular target: T11, ELF5 (Homo sapiens, UniProt Q9UKW6-2 1-255); conditions: protein: recombinant; tags: N-terminal GST; dsDNA, one strand shown
T11 sequence: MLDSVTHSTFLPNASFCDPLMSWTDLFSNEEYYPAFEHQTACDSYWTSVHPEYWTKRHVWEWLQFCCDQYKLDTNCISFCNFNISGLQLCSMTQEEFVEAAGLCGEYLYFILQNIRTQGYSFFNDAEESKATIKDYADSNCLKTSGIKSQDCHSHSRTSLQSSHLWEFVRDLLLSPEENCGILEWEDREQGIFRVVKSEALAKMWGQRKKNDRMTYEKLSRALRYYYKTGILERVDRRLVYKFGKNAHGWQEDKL
In short: as §1

ETV3 = molecular target: T12, ETV3 (Homo sapiens, UniProt P41162-2 1-143); conditions: protein: recombinant; tags: N-terminal GST; dsDNA, one strand shown
T12 sequence: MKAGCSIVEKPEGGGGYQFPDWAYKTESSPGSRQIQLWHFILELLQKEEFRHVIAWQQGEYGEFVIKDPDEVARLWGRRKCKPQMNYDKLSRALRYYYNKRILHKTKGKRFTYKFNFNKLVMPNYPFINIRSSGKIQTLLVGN
In short: as §1

ETV6 = ETV6 (Homo sapiens, UniProt P41212 1-452); conditions: protein: recombinant; tags: N-terminal GST; dsDNA, one strand shown
Chain of ETV6 (P41212 whole entry): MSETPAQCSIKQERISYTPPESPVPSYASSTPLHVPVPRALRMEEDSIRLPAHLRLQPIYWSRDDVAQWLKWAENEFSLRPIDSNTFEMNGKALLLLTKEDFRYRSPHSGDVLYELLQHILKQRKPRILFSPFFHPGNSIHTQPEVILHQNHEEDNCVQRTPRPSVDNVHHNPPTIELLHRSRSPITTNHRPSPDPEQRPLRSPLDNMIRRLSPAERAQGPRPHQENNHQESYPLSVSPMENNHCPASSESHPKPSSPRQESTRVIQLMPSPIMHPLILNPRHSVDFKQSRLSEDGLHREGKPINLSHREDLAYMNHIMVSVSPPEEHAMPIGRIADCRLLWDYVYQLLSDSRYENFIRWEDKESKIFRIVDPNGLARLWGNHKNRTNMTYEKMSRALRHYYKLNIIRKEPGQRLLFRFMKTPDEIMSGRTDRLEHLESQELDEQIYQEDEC
In short: as §1

Sequence: TCAACT
- binding signal (FEV): 1.36 fold enrichment (6-mer frequency, TF over GST control)
- binding signal (ETV5): 1.26 fold enrichment (6-mer frequency, TF over GST control)
- binding signal (HSF1): 1.2 fold enrichment (6-mer frequency, TF over GST control)
- binding signal (SPIC): 1.32 fold enrichment (6-mer frequency, TF over GST control)
- binding signal (ELF4): 1.27 fold enrichment (6-mer frequency, TF over GST control)
- binding signal (ELK4): 1.36 fold enrichment (6-mer frequency, TF over GST control)
- binding signal (ETV2): 1.41 fold enrichment (6-mer frequency, TF over GST control)
- binding signal (ELF3): 1.37 fold enrichment (6-mer frequency, TF over GST control)
- binding signal (CRX): 1.34 fold enrichment (6-mer frequency, TF over GST control)
- binding signal (ETV1): 1.26 fold enrichment (6-mer frequency, TF over GST control)
- binding signal (ERF): 1.31 fold enrichment (6-mer frequency, TF over GST control)
- binding signal (ETV3L): 1.32 fold enrichment (6-mer frequency, TF over GST control)
- binding signal (ETS2): 1.34 fold enrichment (6-mer frequency, TF over GST control)
- binding signal (SPDEF): 1.27 fold enrichment (6-mer frequency, TF over GST control)
- binding signal (ETV7): 1.12 fold enrichment (6-mer frequency, TF over GST control)
- binding signal (ELF5): 1.24 fold enrichment (6-mer frequency, TF over GST control)
- binding signal (ETV3): 1.31 fold enrichment (6-mer frequency, TF over GST control)
- binding signal (ETV6): 1.33 fold enrichment (6-mer frequency, TF over GST control)
